A short description of assay [1]: TOX21_p53_BLA_p2_viability: Viability Assessment in the Tox21 HCT-116 p53 Agonism Beta-lactamase Assay, Phase 2 (AID 2283591).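 Further: compound exposure lasted 16 h at 37 °C; actives lower the ATP signal meaning cytotoxicity.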 The essentials: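 HCT-116 p53-bla cells (4000/well) rested 5 h at 37C, then received compounds in DMSO (217-fold dilution) for 16 h at 37C, 5% CO2. After the CCF4 read, CellTiter-Glo was added; ATP luminescence was read after 30 min at room temperature.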

Assay [2] is described as follows: TOX21_p53_BLA_p3_viability: Viability Assessment in the Tox21 HCT-116 p53 Agonism Beta-lactamase Assay, Phase 3 (AID 2283593).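 Further: cells exposed to compound for 16 h before reading.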 In outline: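 HCT-116 cells (4000/well) rested 5 h at 37C, then got DMSO compounds by pin tool (217-fold dilution) for 16 h at 37C, 5% CO2. After the bla read, CellTiter-Glo was added and luminescence read at 30 min, room temperature.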

The target of assay [3] is Cellular tumor antigen p53 (Homo sapiens) (UniProt P04637). Description: TOX21_p53_BLA_p3_ratio: Tox21 HCT-116 p53 Agonism Beta-lactamase Assay, Ratio, Phase 3 (AID 2283596). The essentials: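 HCT116 p53-bla cells (4000/well) given compound in DMSO (217-fold dilution) after 5 h, incubated 16 h at 37C. CCF4-AM substrate 2 h at room temperature; 460/530 nm emission ratio, gain fitted against DMSO.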

Assay [4] can be described thus: TOX21_p53_BLA_p4_viability: Viability Assessment in the Tox21 HCT-116 p53 Agonism Beta-lactamase Assay, Phase 4 (AID 2283597).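 Further: hits lower the luminescence signal meaning cytotoxicity.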 In outline: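 Luminescent ATP readout (CellTiter-Glo, 30 min, room temperature) in the same wells as the p53 bla ratio. HCT116 cells were treated for 16 h at 37C with DMSO-dissolved compounds.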
Assay [5] deals with Cellular tumor antigen p53 (Homo sapiens) (UniProt P04637). Description: TOX21_p53_BLA_p5_ratio: Tox21 HCT-116 p53 Agonism Beta-lactamase Assay, Ratio, Phase 5 (AID 2283599). The essentials: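 HCT-116 cells carrying a p53-inducible beta-lactamase reporter were seeded at 4000 cells/well and dosed after 5 h with compound in DMSO (217-fold dilution). After 16 h at 37C, CCF4-AM substrate was added for 2 h, and the 460/530 nm emission ratio was scored as gain-of-signal versus DMSO.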

Assay [6] is described as follows: TOX21_p53_BLA_p5_viability: Viability Assessment in the Tox21 HCT-116 p53 Agonism Beta-lactamase Assay, Phase 5 (AID 2283600). In outline: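 Seeded cells (4000/well) settle 5 h before compound addition. Plates then incubate 16 h at 37C, receive FRET substrate for 2 h, and finally CellTiter-Glo, with luminescence measured after a 30 min room-temperature incubation.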

Assay [7] concerns the target Cellular tumor antigen p53 (Homo sapiens) (UniProt P04637). Description: TOX21_p53_BLA_p4_ratio: Tox21 HCT-116 p53 Agonism Beta-lactamase Assay, Ratio, Phase 4 (AID 2283601). In outline: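 HCT116 cells carrying an inducible beta-lactamase reporter were plated at 4000 cells/well, rested 5 h, then exposed to compounds in DMSO (217-fold dilution) for 16 h at 37C. CCF4-AM substrate was loaded 2 h at room temperature; 460/530 nm emission ratio scored gain-of-signal versus DMSO.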

Assay [8] is described as follows: CCTE_Harrill_HTTr_Viability_MCF7: CCTE's 6-hour Cell Viability Assessment for the High-Throughput Transcriptomics (HTTr) Platform, in MCF-7 cells cultured in DMEM + 10% fetal bovine serum, Harrill Lab (AID 2284010; active means hit-call score of the fitted dose curve at least 0.9, where 1 is the maximum; inactive means score below 0.9). In outline: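 MCF-7 cells in DMEM + 10% FBS, 384-well, exposed 6 h to an eight-point dilution series. Membrane integrity scored by high-content imaging of propidium iodide exclusion; bidirectional fit versus DMSO.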

The nature of assay [9]: CCTE_Harrill_HTTr_CellCount_MCF7: CCTE's Cell Proliferation Assessment for the High-Throughput Transcriptomics (HTTr) Platform, Harrill Lab (AID 2284012).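 Further: cells exposed to compound for six hours; intended direction is loss of nuclei count meaning fewer cells.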 The essentials: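 MCF7 cells exposed 6 hours to an eight-point dilution series; Hoechst-stained nuclei counted by high-content imaging. Bidirectional curve fitting against DMSO baseline.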

Experimental findings from PubChem BioAssay (EPA / NIEHS) are described below.

Records with an inconclusive call do not appear. The source made the active and inactive calls. How the source made its calls, unless noted: active means hit-call score of the fitted dose curve at least 0.9, where 1 is the maximum; inconclusive means response in the unintended direction; inactive means score below 0.9.

Sequence of Cellular tumor antigen p53 (Homo sapiens) (P04637 whole entry, looked up): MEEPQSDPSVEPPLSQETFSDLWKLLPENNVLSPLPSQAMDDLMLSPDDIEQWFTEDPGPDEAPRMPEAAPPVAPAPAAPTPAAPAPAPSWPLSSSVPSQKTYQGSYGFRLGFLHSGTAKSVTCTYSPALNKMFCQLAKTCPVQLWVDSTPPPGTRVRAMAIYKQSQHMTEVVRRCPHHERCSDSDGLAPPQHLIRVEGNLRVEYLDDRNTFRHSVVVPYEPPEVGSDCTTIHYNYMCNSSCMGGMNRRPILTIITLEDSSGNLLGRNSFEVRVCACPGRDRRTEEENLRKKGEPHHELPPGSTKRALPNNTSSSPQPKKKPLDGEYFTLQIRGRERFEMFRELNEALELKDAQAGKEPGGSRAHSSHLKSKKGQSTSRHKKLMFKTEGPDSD

In the case of `[H+].[H+].[Hg+2].[O-]B([O-])[O-].[c-]1ccccc1`, the AC50 (as a rule, the concentration at which the activity in the assay is half-maximal) was 7.89 µM (active) in [1]; 0.975 µM (active) in assay [2]; 1.17 µM (active) in assay [3]; 8.43 µM (active) in assay [4]; 5.39 µM (active) in [5]; 4.94 µM (active) in assay [6]. Besides, the AC50 in assay [7] was 18.3 µM (active).
On to `CC1(C)C(/C=C(\Cl)C(F)(F)F)C1C(=O)OC(C#N)c1cccc(Oc2ccccc2)c1` (configuration not stated), for which the result in assay [1], in assay [2], in assay [3], in [4] and in assay [7] was inactive.
As for `ClCc1ccccc1`, the outcome in [1], in assay [2], in assay [3], in assay [4], in [5] and in assay [6] was inactive.
As to `CN[C@H]1C[C@@H](N)[C@H](O)[C@@H](O[C@@H]2O[C@H](CO)[C@H](O)[C@@H]3OC4(O[C@H]23)O[C@H](C(N)CO)[C@H](O)[C@H](O)C4O)[C@@H]1O` (some centres not stated), the result in [1], in assay [2], in [3], in assay [4] and in [5] was inactive.
In the case of `CCCCc1c(C)nc(NCC)[nH]c1=O`, the result in assay [1], in assay [2], in assay [3], in assay [4], in assay [6] and in assay [8] was inactive. Further, the outcome in assay [9] was inactive.
For the compound `CC(=O)C(Cl)Cl`, the outcome in [1], in assay [2], in [3], in assay [4], in assay [5] and in [6] was inactive. Besides, the result in [7] was inactive.
